High-throughput results (PubChem BioAssay)
Compounds with a hit are over-represented: about 4.8% of the library has one in this group of screens.
PfHsp90 yeast 2 – growth inhibition of yeast expressing Plasmodium Hsp90; S. cerevisiae expressing PfHsp90, BacTiter-Glo ATP, 48 h; yeast lacking PDR1 and PDR3 efflux regulators; inhibition, % at 9.4 µM; 310,000 tested, 0.32% active; AID 504621;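 active = every replicate shows inhibition above about 80%, whatever the replicate mean, limit read from the data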;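 also: 0% = DMSO neutral controls and 100% = 20 µM radicicol positive controls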
NALP1 yeast inh – blocks the NALP1 inflammasome reconstituted in yeast. S. cerevisiae NALP1/ASC/caspase-1 growth, X-gal OD620, 72 h. inhibition, % at 10 µM. 280,000 tested, 0.61% active. AID 2071; in the data active = inhibition mostly above about 24%, no sharp cut-off; inactive = mostly below about 32%
TIM10 inh – inhibits growth of TIM10 yeast strain | S. cerevisiae TIM10 strain growth, BacTiter-Glo luminescence, 24 h | inhibition, % at 10 µM | 330,000 tested, 1.4% active;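 active = inhibition of 40% or more at the single tested concentration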;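 also: wild-type TIM10 isogenic control strain grown at permissive 25 °C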
tim23-1 inh – inhibits growth of tim23-1 mutant yeast; 330,000 tested, 1.3% active; inhibition, % at 20 µM; S. cerevisiae tim23-1 growth, BacTiter-Glo luminescence, 24 h;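 active = growth inhibition of the mutant yeast at or above 50%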;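 also: temperature-sensitive mutant grown at 25 °C; plate controls were DMSO-treated mutant yeast for no effect and medium wells lacking yeast for full effect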
tim10-1 inh – tim10-1 yeast growth inhibition | S. cerevisiae tim10-1 ts strain growth, BacTiter-Glo, 24 h | inhibition, % at 20 µM | 330,000 tested, 2.2% active | AID 463190;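 active = inhibition of at least 40%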;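 also: mutant grown at 25 °C; 0% = DMSO wells with yeast and 100% = wells holding no yeast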
SKKanGAS inh – blocks kanamycin growth of S. pyogenes SKKanGAS strain. AID 1662. BacTiter-Glo, 6 h. inhibition, % at 7.5 µM. 300,000 tested, 1.3% active;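 active = mean replicate score, as percent of positive control median, at least 50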;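 also: strain carries kanamycin resistance gene driven by streptokinase promoter and grows in 40 µg/ml kanamycin; loss of luminescence reflects streptokinase promoter inhibition or plain growth inhibition; 0% = median of DMSO wells and 100% = positive control at its reference dose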
tim23-1 confirm – tim23-1 yeast growth inhibition, confirmed; 4,400 tested, 83% active; shares compounds with tim23-1 inh; S. cerevisiae tim23-1 growth, BacTiter-Glo luminescence, 24 h; inhibition, % at 20 µM;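 active = inhibition above about 39% in either of two replicate wells at 20 µM, limit read from the data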;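 also: temperature-sensitive tim23-1 mutant grown at 25 °C; 0% = DMSO wells with yeast and 100% = medium wells without yeast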
Numbers without * were called inactive; . = no result given.

SMILES	PfHsp90 yeast 2	NALP1 yeast inh	TIM10 inh	tim23-1 inh	tim10-1 inh	SKKanGAS inh	tim23-1 confirm
CCOCCCNC(=O)CSc1ccccc1	-5	6	9	-3	6	5	.
COc1ccc(-c2cc(-c3ccc(C)cc3)n[nH]2)c(O)c1	1	0	21	54*	8	77*	-21
Cc1cccc(C(=O)OCC(=O)NC23CC4CC(CC(C4)C2)C3)c1O	0	.	38	56*	14	.	56*
O=C1OCCN1C(=O)[C@H]1[C@H](c2ccccc2)C(c2ccc(F)cc2)=NN1c1ccc(Br)cc1	-4	.	22	42	21	.	.
FC(F)(F)c1ccc(/C=N/n2c(C3CCCCC3)n[nH]c2=S)cc1	-16	-5	26	64*	37	25	30
c1ccc(-c2nc(NCc3cccs3)c3ccccc3n2)cc1	43	13	28	51*	-4	16	46*
Oc1ccc(Br)cc1C=Nc1ccc(Cl)cc1	-26	9	18	48	17	15	.
Cc1cccc(C)c1NC(=S)NC(=O)c1ccccc1F	27	13	19	18	27	-8	.
O=C(CC(=O)c1cc(Cl)ccc1O)c1ccccc1	-39	-19	23	55*	34	111*	65*
O=C1CN(C(=O)c2ccccc2F)C(c2ccccc2)c2cc(Cl)ccc2N1 (stereo unspecified)	14	21	22	25	24	6	.
Cc1ccc(NC(=S)N/N=C/c2c(Cl)cccc2Cl)c(C)c1	34	.	26	51*	39	20	40*
CCCCn1c(N)c(N(CCOC)C(=O)COC(=O)COc2c(C)cccc2C)c(=O)[nH]c1=O	-4	.	9	8	9	2	.
Cc1nc([N+](=O)[O-])c(C(=O)OCc2ccccc2)n1C	.	17	8	12	8	4	.
CN1c2ccsc2/C(=N/Nc2ccc(F)cc2)CS1(=O)=O	-57	-11	30	53*	36	.	-29
CCOC(=O)c1oc2c(O)c(O)ccc2c(=O)c1-c1nncn1-c1ccccc1	-28	11	-6	-4	0	-3	.
Cc1cc(-c2ccc(C)c(S(=O)(=O)NCCN3CCC(C)CC3)c2)on1	-10	20	7	-6	-12	-4	.
CC(=O)n1cc(N(C(=O)CCl)c2ccccc2)c2ccccc21	11	-1	22	54*	32	-3	38
O=C(NCCO)c1ccc(Oc2ccc(C(F)(F)F)cc2[N+](=O)[O-])cc1	-8	-10	0	5	0	-1	.
C/C(=N\NC(=O)c1c(Br)c(C)nn1C)c1ccc(NC(=O)C(C)Oc2ccc(Cl)cc2C)cc1 (stereo unspecified)	-13	7	-4	2	-1	38	.
COC(=O)C1=NN(c2ccc(C)cc2)C2(S1)SC(C(C)=O)=C(C)N2c1ccccc1 (stereo unspecified)	.	11	25	51*	35	6	40*
Cc1ccc(N2CC(C(=O)OCC(=O)C(C)(C)C)CC2=O)cc1C (stereo unspecified)	.	-7	12	29	34	.	.
O=C(CCCn1c(=O)[nH]c2ccccc2c1=O)NC1CCCCCC1	8	26	9	14	16	2	.
CCCN1CCN(C(=O)c2cccc3c2C(=O)N(CCOC)C3)CC1	9	16	-4	96*	3	-5	14
CC[n+]1c(/C=C/N(C)c2ccccc2)n(-c2ccccc2)c2ccc(-c3nc4ccccc4s3)cc21	35	46*	29	80*	37	99*	65*
COc1ccc(C2CC(=O)Oc3c(C(C)C)ccc(C)c32)cc1 (stereo unspecified)	3	.	-2	54*	21	.	42*
SMILES	PfHsp90 yeast 2	NALP1 yeast inh	TIM10 inh	tim23-1 inh	tim10-1 inh	SKKanGAS inh	tim23-1 confirm
O=C(NCCN1C(=O)S/C(=C\c2cccc(Cl)c2Cl)C1=O)C1=COCCO1	-22	20	-106	55*	25	-7	35
COc1cc(OC)c(NC(=O)c2c(-c3ccccc3)noc2C)cc1Cl	.	6	-12	-15	8	3	.
COc1cccc(-c2nnc3sc(-c4ccccn4)nn23)c1	-10	-8	-25	37	18	3	.
NCCCCc1ccc2ccc3cccc4ccc1c2c34	12	.	7	50*	32	.	9
COc1ccc(CNC(=S)Nc2ccc3nc(N4CCOCC4)cc(C)c3c2)cc1	14	-6	8	19	40	2	.
Cc1cc(NC(=O)CSc2nnc(-c3ccco3)n2CC2CCCO2)no1 (stereo unspecified)	.	-2	-2	3	7	6	.
COc1cc(/C=C2\N=C(c3c(-c4ccccc4)noc3C)OC2=O)ccc1OC(C)=O	-23	10	39	29	35	11	.
CC(C)NC(=S)N/N=C/C1=CCC2CC1C2(C)C (stereo unspecified)	2	13	29	56*	23	20	28
O=C1N2CCCc3cccc(c32)C12Nc1ccccc1S2 (stereo unspecified)	.	-2	.	.	.	4	.
O=C(CCS(=O)(=O)c1ccc(Br)cc1)N1CCCCCC1	3	1	-8	8	6	-1	.
Cc1cccc(-c2n[nH]c(=S)n2/N=C/c2cccs2)c1	.	-20	33	51*	10	5	43*
COc1ccc(C(=O)c2oc3ccccc3c2NC(C)=O)cc1	.	35	8	27	24	2	.
CCCC(=O)NC(c1ccc(C)cc1)c1ccc2cccnc2c1O (stereo unspecified)	113*	8	-24	61*	-8	72*	58*
COc1ccccc1OCC(=O)NNC(=O)c1cccs1	-2	32	.	.	.	5	.
Cc1ccc(-c2nnc(OCc3nc4ccccc4n3C)c3ccccc23)cc1	29	.	28	52*	34	-3	50*
Cc1ccc2oc(=O)c(-c3ccc(O)cc3)c(C)c2c1	1	.	13	52*	23	.	47*
COc1ccccc1CNC(=S)Nc1ccc(S(N)(=O)=O)cc1	7	-3	3	-1	11	-3	.
CCOC(=O)Nc1ccc(C(=O)/C=C/c2ccccc2)cc1	6	-12	27	58*	27	-12	40
Cc1cccc(C(=O)Nc2nnc(-c3ccncc3)o2)c1	.	-7	-6	8	10	-2	.
Brc1ccc(-n2cnc(-c3ccccc3)c2)cc1	-5	7	35	55*	10	-5	51*
Oc1ccc(Oc2ccc(Oc3ccc(O)cc3)cc2)cc1	-91	38*	-16	59*	-10	67*	51*
O=C(Nc1ccc2nc3n(c(=O)c2c1)CCCC3)c1ccccc1F	13	4	23	49	9	1	.
